High-throughput results: PubChem, Broad Institute
Sampled rows, rich in hits. Any-hit rate of the full collection: about 2.2%.
Shn3 3UTR inh – reduction of Shn3 3'UTR firefly luciferase signal, primary screen, Schnurri-3 inhibitor project, cell-based, Clone20 osteoblasts, set 2. hit rate 0.52% among 360,000. inhibition, % at 12.5 µM. Clone20 osteoblast Shn3 3'UTR firefly luciferase, 24 h. AID 588674, 2011;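 active means mean inhibition of at least 75% with every replicate also reaching 75%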;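 further: 0% = median of neutral control wells and 100% = pilot-screen positive control compound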
MITF TRPM1 inh – inhibitors of MITF-dependent TRPM1 promoter reporter, primary screen, cell-based, SK-MEL-5, single point, luciferase | SK-MEL-5 TRPM1 promoter luciferase, 24 h | inhibition, % at 12.5 µM | hit rate 0.83% among 330,000;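 active means mean inhibition across replicates of 60% or more, whatever share of single replicates reaches that level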
LGR2 antag – inhibitors of bursicon-induced LGR2 CRE-luciferase signal, primary screen, cell-based, HEK293, CRE-luciferase reporter, bursicon stimulation. inhibition, % at 9.99 µM. bursicon-stimulated, 4 h. Drosophila bursicon receptor LGR2 (rickets). hit rate 0.35% among 380,000. AID 720647, 2013;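 active means drop in luminescence signal, shown as inhibition above about 50% in the replicate tests, limit read from the data, passing the limit was not always enough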;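 further: agonist challenge used bursicon conditioned medium at about half maximal strength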
PAX8 reporter – inhibitors of PAX8-driven TPO luciferase reporter, primary screen, RMG-I cells, single concentration | inhibition, % at 12.6 µM | hit rate 1.2% among 360,000 | SteadyGlo, 24 h;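 active means mean replicate inhibition at least 60% with every replicate also reaching 60%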;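 further: luciferase light reporting Pax8 driven TPO promoter activity; plate controls were median of neutral control wells for no effect and mitoxantrone controls for full effect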
EWS-Fli inh – EWS/Fli-driven NR0B1 reporter inhibitors, primary screen, A673 cells, NR0B1 luciferase, luminescence, MLPCN library; hit rate 0.67% among 350,000; viability-normalised; inhibition, % at 12.6 µM;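 active means mean inhibition of at least 50% after viability correction, with every replicate also passing that limit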;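 further: firefly luciferase signal divided by Alamar Blue viability fluorescence both relative to DMSO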
EBV LMP1 NFkB – EBV LMP1-driven NF-kappaB luciferase reporter inhibitors, primary screen, cell-based, luminescence, single point. LMP1-induced NF-kappaB luciferase reporter cells. inhibition, % at 12.5 µM. hit rate 0.69% among 350,000; in the data active means inhibition above about 41%;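 further: 0% = neutral control wells and 100% = reference inhibitor control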
Active calls of the source: *; ? = inconclusive; . = no result given.

SMILES | Shn3 3UTR inh | MITF TRPM1 inh | LGR2 antag | PAX8 reporter | EWS-Fli inh | EBV LMP1 NFkB
COc1ccc(Cc2nnc(N/N=C/c3ccc(Br)cc3)[nH]c2=O)cc1OC | . | -12.3 | 10.7 | -9.5 | 8.2 | -4.0
C[C@H](CO)N1C[C@H](C)[C@H](CN(C)Cc2ccc(Cl)c(Cl)c2)OCCCC[C@H](C)Oc2ccc(NC(=O)Nc3ccc(C(F)(F)F)cc3)cc2C1=O | . | . | 19.2 | 88.4* | 3.8 | .
COc1ccc2c3c(n(C)c2c1)[C@@H](CO)N(C(=O)c1ccccn1)CC31CCN(C(C)=O)CC1 | . | . | -31.9 | -34.3 | -3.3 | .
CCN1CCN(Cc2ccc(NC(=O)c3cccc(-c4ccc5nc(NC(=O)C6CC6)sc5n4)c3)cc2C(F)(F)F)CC1 | . | . | 76.3* | 80.2* | 37.4 | .
COc1ccc(NC(=O)N(C)C[C@H]2OCCCC[C@H](C)Oc3ccc(NC(=O)C4CCCCC4)cc3C(=O)N([C@H](C)CO)C[C@H]2C)cc1 | . | . | 4.3 | . | . | .
O=C(CNc1cccc2ccccc12)N/N=C/c1ccc([N+](=O)[O-])o1 | 14.6 | 75.2* | 18.7 | 49.3 | 36.4 | -5.9
O=C(NCc1cccnc1)/C(=C\c1ccc(-c2ccc(Br)cc2)o1)S(=O)(=O)c1ccccc1 | 95.9* | 99.6* | 102.1* | 30.2 | 59.1* | 63.2*
CCc1c(O)nc(SCC(=O)Nc2ccccc2)n(-c2ccccc2)c1=O | 95.8* | 0.1 | 0.9 | . | -17.6 | -34.3
COc1ccc(Nc2cc(C)nc3ccc(C)cc23)cc1 | 23.1 | . | 7.0 | -22.7 | 2.5 | 4.6
CCCCN(C(=O)c1cc(-c2ccc(F)cc2)nc2ccccc12)c1c(N)n(CCCC)c(=O)[nH]c1=O | 6.4 | 69.5* | -6.8 | 1.4 | 26.0 | -5.2
CCN1/C(=C/C=C/c2sc3ccccc3[n+]2CC)Sc2ccccc21 | 94.8* | 98.9* | . | . | . | 50.2*
COc1ccc(NC(=O)Nc2ccc3c(c2)CC(=O)N([C@H](C)CO)C[C@@H](C)[C@H](CN(C)Cc2ccc(C(F)(F)F)cc2)O3)cc1 | . | . | 3.8 | 12.7 | 7.2 | .
COc1ccc(Oc2ccc3c(C(F)(F)F)cc(C(F)(F)F)nc3n2)cc1 | 5.3 | -8.1 | . | -12.1 | . | 5.2
O=[N+]([O-])c1ccc(/C=N/N=C/c2ccc([N+](=O)[O-])o2)o1 | 98.1* | 87.0* | 82.4* | 47.3 | ? | -17.1
O=C1C=CC(=O)c2c(O)c(N3CCN(CCO)CC3)c(Cl)c(O)c21 | 98.8* | 99.3* | -22.9 | -9.9 | 38.2 | 71.5*
O=c1oc2ccccc2cc1-c1cn2ccccc2n1 | ? | 81.3* | 71.5* | 71.5* | 85.3* | 68.1*
CCn1c(C)cc(/C=C2/SC(=S)NC2=O)c1C | -14.3 | 1.6 | 1.6 | -4.1 | 78.7* | -1.4
C/C(=N\NS(=O)(=O)c1ccc([N+](=O)[O-])cc1)c1cccs1 | 6.1 | -11.5 | 3.0 | -3.0 | -6.1 | 57.8*
C[C@@H]1CN([C@@H](C)CO)C(=O)c2cc(C#Cc3cccc(F)c3)cnc2O[C@H]1CN(C)C(=O)c1ccccc1F | . | . | 12.8 | . | 2.0 | .
O=C(C[C@@H]1CC[C@@H]2[C@H](COC[C@@H](O)CN2S(=O)(=O)c2ccccc2)O1)NCc1ccc(-c2ccccc2)cc1 | . | . | -16.5 | 11.1 | 10.5 | .
C[C@H]1CN([C@@H](C)CO)C(=O)Cc2cc(NC(=O)Nc3ccc(C(F)(F)F)cc3)ccc2O[C@@H]1CN(C)Cc1ccccc1 | . | . | -32.9 | 33.4 | -8.8 | .
CC(C)(C)n1ncc2c(=O)n(Cc3cccc(Cn4cnc5c(cnn5C(C)(C)C)c4=O)c3F)cnc21 | 89.4* | 8.3 | 1.8 | 79.5* | 35.2 | 17.8
C(=N\Nc1nc(-c2ccccc2)cs1)/c1ccncc1 | -74.2 | -67.3 | -77.5 | -44.3 | -115.3 | -28.2
OCCCNc1c2ccccc2nc2ccccc12 | -16.1 | 83.0* | 19.4 | 32.8 | 19.5 | -87.2
O=C(NCCCN1CCOCC1)C(=O)N/N=C/c1c(Cl)cccc1Cl | 3.4 | -0.2 | 6.7 | -5.9 | 4.2 | 10.5
SMILES | Shn3 3UTR inh | MITF TRPM1 inh | LGR2 antag | PAX8 reporter | EWS-Fli inh | EBV LMP1 NFkB
CCCCC1C(=O)N(c2ccccc2)N(c2ccc(O)cc2)C1=O (configuration not stated) | 80.0 | 96.1* | . | 26.8 | 45.5 | 54.6*
COc1ccc(/C=N/Nc2cc(C)nc3ccc(Br)cc23)cc1 | 92.9* | 98.6* | 92.7* | 94.5* | 48.4 | -25.6
Cc1ccc(NC(=O)Cn2c(=O)n(CCCC(=O)NCc3ccco3)c(=O)c3ccccc32)cc1 | -11.2 | 29.9 | 11.4 | . | . | 13.2
COc1ccc(-c2ccc3c(c2)[C@@H]2[C@@H](CCN2C(=O)c2ccc(F)cc2)[C@@H](CO)N3C)cc1 | . | . | 1.6 | -0.7 | 4.0 | .
Oc1ccccc1C=NN=Cc1c(O)ccc2ccccc12 | -21.6 | -28.9 | . | -16.5 | -11.8 | 92.9*
COc1ccc(NC(=O)N2CCC3(CC2)CN(CC2CC2)[C@H](CO)c2c3c3ccc(OC)cc3n2C)cc1 | . | . | 14.9 | . | -1.7 | .
COc1ccc(S(=O)(=O)N(C)C[C@@H]2OCCCC[C@@H](C)Oc3ccc(NC(=O)Nc4cccc5ccccc45)cc3C(=O)N([C@@H](C)CO)C[C@H]2C)cc1 | . | . | -4.8 | -8.7 | -15.8 | .
CC(=O)Nc1ccc(-c2ccnc3c2CC(C(=O)NCc2ccccc2)O3)cc1 (configuration not stated) | 1.9 | . | -28.3 | 91.7* | 50.5* | .
COc1ccccc1-c1ccc2c(c1)O[C@@H](CN(C)C(=O)c1cccnc1)[C@@H](C)CN([C@H](C)CO)S2(=O)=O | . | . | 1.3 | -31.5 | -2.2 | .
Cc1onc(C(=O)N2CCC(Cc3ccccc3)CC2)c1[N+](=O)[O-] | -3.1 | 0.3 | 3.3 | ? | 59.2* | 17.2
CCCNC(=O)Nc1ccc2c(c1)C(=O)N(C)C[C@@H](OC)[C@H](C)CN(Cc1ccncc1)[C@@H](C)CO2 | . | . | -22.9 | -1.8 | 1.8 | .
